Hits are enriched below; roughly 1.1% of the tested compounds scored in any of these assays.
LRH-1 inv ag = inverse agonists of human LRH-1 (NR5A2); actives 0.13% (n = 360,000); inhibition, % at 3.6 µM; HEK293T StAR-luciferase reporter, LRH-1 transfected, 24 h; O00482;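 active means inhibition above the mean inhibition of all tested compounds plus 3 SD, cut at about 73% in these data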
SRC2 inh = inhibits human steroid receptor coactivator 2; HEK293 GAL4-SRC2 luciferase reporter, luminescence; Q15596; AID 651957; actives 0.17% (n = 370,000); inhibition, % at 9 µM;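 active means inhibition above the mean inhibition of all tested compounds plus 3 SD, set per campaign, cut at about 52% in these data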
NCOA1 inh = inhibits human SRC1 coactivator; actives 0.12% (n = 360,000); AID 588354; HEK293 GAL4-SRC1 luciferase reporter, luminescence; inhibition, % at 3.6 µM;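 active means inhibition above the campaign mean plus 3 SD, with each screening campaign given its own cutoff, cut at about 60% in these data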
NR2F2 inh = NR2F2 (human) inhibition, primary screen; inhibition, % at 8.6 µM; actives 0.7% (n = 370,000); AID 686940; HEK293T NGFI-A luciferase reporter, luminescence;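 active means inhibition above a per-plate cutoff, mean inhibition of test wells between control levels plus 3 SD, cut at about 38% in these data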;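 further: cells cotransfected with COUP-TFII expression vector driving the NGFI-A reporter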
SRC3 inh = inhibitors of human steroid receptor coactivator 3 (SRC3). Q9Y6Q9. HEK293 GAL4-SRC3 luciferase reporter, luminescence. inhibition, % at 3.6 µM. actives 0.17% (n = 360,000);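 active means inhibition above a per-campaign cutoff, the mean of all compounds plus 3 SD, cut at about 60% in these data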;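 further: higher means less SRC3-driven luciferase light from the GAL4 reporter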
GalR3 antagonist = blocks the human galanin receptor 3 | actives 0.44% (n = 360,000) | O60755 | AID 651719 | inhibition, % at 3 µM | HEK293 GalR3-CNG cAMP membrane potential fluorescence; galR3 body fused to GalR1 C-terminus;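 active means inhibition above the screen-wide average plus 3 SD, cut at about 13% in these data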;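 further: forskolin and galanin both at EC90 stimulate the cells; cAMP rise reported by CNG channel membrane potential dye signal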
VP16 Luc counter = VP16 inhibition counter-screen for COUP-TFII. actives 25% (n = 2,500). inhibition, % at 8.5 µM. HEK293 Gal4-VP16 luciferase reporter, luminescence. shares compounds with NR2F2 inh; in the data active means inhibition above about 13%
COUP-TFII conf = confirmation of human COUP-TFII (NR2F2) inhibitors. shares compounds with NR2F2 inh. HEK293 NGFI-A luciferase reporter, luminescence. inhibition, % at 8.5 µM. actives 45% (n = 2,500);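 active means mean inhibition over three repeats above a set limit taken from the earlier primary screen, cut at about 38% in these data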
Large screens that a line does not name were inactive (follow-up assays come after a bar, where shown); ! = not confirmed by another sample.

O=C1C2C3C=CC(C3)C2C(=O)N1c1ccc(N2CCN(c3ccccn3)CC2)c([N+](=O)[O-])c1 (stereo not drawn)	NR2F2 inh 42 | VP16 Luc counter inactive | COUP-TFII conf inactive
COc1cccc(-c2cnc3c(NC=O)cc(-c4cc(OC)c(OC)c(OC)c4)cn23)c1	none
COc1ccccc1-c1cc(C(F)(F)F)nc(S(=O)(=O)CCCC(=O)Nc2cc(C)on2)n1	none
O=C(NO)c1ccc(OC(F)F)cc1	NR2F2 inh 45.3 | VP16 Luc counter inactive | COUP-TFII conf inactive
COC(=O)[C@]12C[C@H](CC(=O)NCCCN3CCCC3=O)C(=O)N(Cc3ccc(Cl)cc3Cl)C1=C[C@H](C(C)C)O[C@@H]2C1CC1	none (no result: LRH-1 inv ag, NCOA1 inh, SRC3 inh, GalR3 antagonist)
CN(Cc1ccc(OCC(O)CN2CCCCC2)cc1)Cc1ccnc2ccccc12 (stereo not drawn)	NR2F2 inh 59 | VP16 Luc counter inactive | COUP-TFII conf 44
CCOC(=O)c1ccc(NC(=O)C2CCCN(S(=O)(=O)c3ccc(F)cc3)C2)cc1 (stereo not drawn)	NR2F2 inh 64 | VP16 Luc counter inactive | COUP-TFII conf inactive
O=C(NCCc1ccccc1F)c1ccc2c(c1)OCCO2	SRC2 inh 90.5, NCOA1 inh 76.0, NR2F2 inh 96.2, SRC3 inh 73.8 | VP16 Luc counter 63.1 | COUP-TFII conf 83.7
O=C(O[C@H]1CC[C@@]23CCCN2C(=O)CCC[C@H]3C1)N1CCOCC1	none (no result: LRH-1 inv ag, SRC2 inh, NCOA1 inh, SRC3 inh, GalR3 antagonist)
COC(=O)c1ccc(COC(=O)c2[nH]c(C)c(C(C)=O)c2C)o1	NR2F2 inh 41 | VP16 Luc counter inactive | COUP-TFII conf inactive
COc1ccc(Oc2nc(C)nc3c2oc2ccccc23)cc1	NR2F2 inh 42 | VP16 Luc counter inactive | COUP-TFII conf inactive
Cc1cc2sc3ccc(C#CC4(O)CCCCC4)cc3c(=O)c2cc1C	LRH-1 inv ag 78, SRC2 inh 82, NCOA1 inh 88, NR2F2 inh 89, SRC3 inh 87 | VP16 Luc counter 89 | COUP-TFII conf 109
C=CCN1C(=O)S/C(=C/c2ccc(Sc3nc4ccccc4[nH]3)o2)C1=O	NR2F2 inh 46 | VP16 Luc counter inactive | COUP-TFII conf inactive
O=C(N/N=C\c1ccc([N+](=O)[O-])o1)C1COc2ccccc2O1 (stereo not drawn)	SRC2 inh 62, NR2F2 inh 44 | VP16 Luc counter inactive | COUP-TFII conf inactive
c1ccc2c(c1)OCC(CNCC1COc3ccccc3O1)O2 (stereo not drawn)	none
CCCc1ccc(-c2ccc(/C=C/C(=O)O)cc2)nc1	LRH-1 inv ag 78, SRC2 inh 88, NCOA1 inh 71, NR2F2 inh 98, SRC3 inh 65 | VP16 Luc counter 91 | COUP-TFII conf 102
NCCNC(=O)c1c(NC(=O)c2ccccc2)sc2c1CCCC2	none
c1ccc(CCNc2nc(-c3ccccn3)nc3ccccc23)cc1	NR2F2 inh 50.2 | VP16 Luc counter inactive | COUP-TFII conf inactive
COc1cc(CCC(=O)Nc2ccc(C)c(S(=O)(=O)N3CCCCCC3)c2)cc(OC)c1OC	NR2F2 inh 54 | VP16 Luc counter inactive | COUP-TFII conf inactive
COc1cccc(CNc2nc3cc(-c4cnn(Cc5ccccc5)c4)sc3c(=O)n2C)c1	NR2F2 inh 79 | VP16 Luc counter 17 | COUP-TFII conf 54
CN(c1ccccc1)S(=O)(=O)c1ccc(Cl)c(C(=O)Nc2ccncc2)c1	NR2F2 inh 40 | VP16 Luc counter inactive | COUP-TFII conf inactive
Cc1ccc(-n2c(SCC(=O)Nc3ccc4c(c3)OCCO4)nnc2-c2cnccn2)cc1	none (no result: LRH-1 inv ag, NCOA1 inh, SRC3 inh, GalR3 antagonist)
CN(c1ccccc1)S(=O)(=O)c1cccc(NC(=O)CN2C(=O)NC3(CCCCC3)C2=O)c1	none
O=C1/C(=C\c2ccccc2)CN(C(=O)CCN2CCCCC2)C/C1=C/c1ccccc1	LRH-1 inv ag 74, NR2F2 inh 63 | VP16 Luc counter 64 | COUP-TFII conf 63
Cc1cccc(NS(=O)(=O)c2cccc3nsnc23)c1	none
Cc1cc(C)nc(NC(N)=NCCc2ccccc2)n1	NR2F2 inh 43 | VP16 Luc counter inactive | COUP-TFII conf inactive
O=C(Nc1ccccc1)Nc1cc(OCC(F)(F)F)cc(OCC(F)(F)F)c1	NR2F2 inh 67, SRC3 inh 67 | VP16 Luc counter inactive | COUP-TFII conf inactive
Cc1ccc(NC(=O)Cn2cc(C=O)c3ccccc32)cc1	none
COc1ccccc1CN(C)C[C@@H]1OCc2cnnn2CCCC(=O)N([C@@H](C)CO)C[C@H]1C	none
COc1ccc(C2=NS(=O)(=O)N(C)C(C(=O)N3CCc4ccccc4C3)=C2)cc1OC	NR2F2 inh 39 | VP16 Luc counter inactive | COUP-TFII conf inactive
O=C(CCN1C(=O)S/C(=C\c2ccccc2)C1=O)N1CCCCC1	none
COc1ccc(OCCN2CCN(S(=O)(=O)c3ccccc3C#N)CC2)cc1	none
COc1cccc(-c2cnc3c(NC=O)cc(-c4ccc(OC)cc4OC)cn23)c1	none
C=C1C(=O)OC2CC1C(OC(C)=O)CC(C)=CCCC(C)=CCCC2(C)O (stereo not drawn)	NR2F2 inh 39, SRC3 inh 62 | VP16 Luc counter 30 | COUP-TFII conf inactive
Oc1cccc2ccc(Nc3ccccn3)nc12	NR2F2 inh 39 | VP16 Luc counter inactive | COUP-TFII conf inactive
Cc1noc(C(=O)Nc2ccc3c(c2)OCO3)c1Cl	none
Cc1[nH]c2ccccc2c1/C=N/Nc1cccc(C(=O)O)c1	none
CC(C)N1C(=O)S/C(=C/c2ccc(Sc3nc4ccccc4[nH]3)o2)C1=O	none
CCOc1ccc(-c2noc(CCC(=O)O)n2)cc1	SRC2 inh 73.1, NR2F2 inh 81.8 | VP16 Luc counter 66.2 | COUP-TFII conf 57.0
CCN(CC)CCC(=O)N1C/C(=C/c2ccccc2)C(=O)/C(=C\c2ccccc2)C1	NR2F2 inh 74 | VP16 Luc counter 67 | COUP-TFII conf 65
C(C#CCCCCCCCCC[n+]1ccccc1)#CCCCCCCCCC[n+]1ccccc1	LRH-1 inv ag 84.7, NR2F2 inh 64.9, SRC3 inh 64.5! (no result: GalR3 antagonist) | VP16 Luc counter 16.1 | COUP-TFII conf inactive
COC(=O)Cc1nnn2c1[C@H](C)[C@H](c1ccccc1Br)OC[C@@H]2c1ccccc1	none (no result: LRH-1 inv ag, NCOA1 inh, SRC3 inh)
Cc1ccsc1/C=N/NC(=O)c1ccncc1	none
C[C@H]1[C@@H](OC(=O)N2CCN(c3ccccc3)CC2)CC[C@@]23CCCN2C(=O)CCC[C@@H]13	none (no result: LRH-1 inv ag, SRC2 inh, NCOA1 inh, SRC3 inh, GalR3 antagonist)
Cc1cccc(Oc2ccc(NC(=O)c3ccccc3C(=O)O)cc2)c1C	none
Cn1c(=O)oc2cc(S(=O)(=O)N3CCN(c4cccc(C(F)(F)F)c4)CC3)ccc21	none (no result: LRH-1 inv ag, NCOA1 inh, SRC3 inh, GalR3 antagonist)
